ATXN2 expr inh: Primary qHTS for Inhibitors of ATXN expression; Potency, µM (top dose mostly 57 µM), for the others: at the top dose activity change, negative = inhibition, usual class: inhibitors; hit rate 0.72% among 360,000; HEK-293 ATXN2-luciferase reporter, luminescence, 24 h; note: potency is the fitted concentration of half-maximal effect; % is set by controls: 0 for no effect and ±100 for the full control effect; nearly all actives have a fitted effect of over 55% in size
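ATXN2-luciferase reporter cells (luciferase flanked by upstream and downstream ATXN2 gene portions) were treated 24 h at 37 °C with compounds at up to 57 uM. SteadyGlo luminescence gave expression; GF-AFC fluorescence gave viability.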
SW480 rerep: A quantitative high throughput screen for small molecules that induce DNA re-replication in SW480 colon adenocarcinoma cells. SW480 DNA re-replication, Hoechst DNA content imaging, 48 h. Potency, µM (series often up to 46.1 µM), without a hit: top-dose re-replication activation, hits mostly activators. hit rate 1.8% among 340,000. AID 624297, 2012; note: potency is the fitted concentration of half-maximal effect; % of control where 0% means no effect; nearly all actives have a fitted effect of over 55% in size
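Image-based read-out: total Hoechst fluorescence of nuclei (405 nm excitation, 500-530 nm emission), with hits raising the fraction of high-intensity nuclei. SW480 colon cells incubated 48 hr with compounds at 37 C.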
PINK1 expr mod: A Quantitative High throughput Screen to Identify Chemical Modulators of PINK1 Expression | hit rate 0.2% among 410,000 | PINK1 immunofluorescence, high-content cytometry, 24 h | Potency, µM (titrated, usually from 76.6 µM), inactives show top-dose activation (PINK1 increase), hits mostly activators | AID 624263, 2012; active = well fitted activation curve with a large enough effect; inconclusive = small, poorly fitted or top-dose-only effect; cell line not stated here; note: potency is the fitted concentration of half-maximal effect; % of control where 0% means no effect; nearly all actives have a fitted effect of over 65% in size
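Fluorescence from anti-PINK1 antibody, together with nuclear and cell stains, was scanned on a laser-scanning cytometer. Before staining, stable-line cells were incubated 24 hours with compounds at 5 concentrations; primary antibody 12 h at 10 degrees C.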
IL-1B inflam inh: qHTS for Inhibitors of Inflammasome Signaling: IL-1-beta AlphaLISA Primary Screen; THP-1 LPS/ATP IL-1B secretion, AlphaLISA, 16 h; active compounds read low; activity change, % at 57.5 µM; hit rate 4.7% among 360,000; in the data active = activity change below about -50%; inconclusive = mostly about -30% to -49%; note: % is set by controls: 0 for no effect and ±100 for the full control effect
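THP-1 cells pretreated 1 hr with compounds (up to 57.5 uM final), then stimulated with LPS (250 ng/mL final) plus ATP (1.25 mM final); secreted IL-1B measured by AlphaLISA after 16 hr, decreased signal indicating inhibition.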
S2 tox: Viability Counterscreen for Primary qHTS for Inhibitors of ATXN expression; S2 cells (HEK-293 line with an ATXN2-luciferase reporter) viability, CellTiter-Fluor protease fluorescence, 24 h; Potency, µM (titrated, usually from 56.7 µM), actives largely listed as cytotoxic; hit rate 0.49% among 400,000; AID 651635, 2014; note: potency is the fitted concentration of half-maximal effect; nearly all actives have a fitted effect of over 40% in size
MCF10A rerep: A quantitative high throughput screen for small molecules that induce DNA re-replication in MCF 10a normal breast cells. MCF 10A DNA re-replication, Hoechst nuclear intensity, 48 h. Potency, µM (doses to about 46.1 µM), inactives show top-dose activity, positive = re-replication, actives largely listed as activators. hit rate 2.9% among 350,000. AID 624296, 2012; note: potency is the fitted concentration of half-maximal effect; % of control where 0% means no effect; nearly all actives have a fitted effect of over 50% in size
Starred values were filed as active, the others as inactive; [ ] = remark or other dose. Hits are enriched below; roughly 7.1% of the tested compounds scored in any of these assays. Unless noted, calls come from the whole dose curve; as a rule, active = well fitted curve in the direction sought with a large enough effect; inconclusive = small, poorly fitted or top-dose-only effect, or another doubt; inactive = no such curve, though single readings can be large; an effect the other way counts as inactive or inconclusive.

CN1CCN(CC(=O)Nc2nc(-c3c[nH]c4ccccc34)cs2)CC1 was read as ATXN2 expr inh -12.1%, SW480 rerep -5.1%, PINK1 expr mod 6.6%, IL-1B inflam inh -68.2*, S2 tox inconclusive and MCF10A rerep -9.5%.
Screening COc1ccc(N2CC(NC(=O)c3ccc(S(=O)(=O)N4CCCCC4)cc3)CC2=O)cc1 (centres undefined) returned PINK1 expr mod 0.0%.
For O=C(Nc1nc(-c2ccc3c(c2)OCCO3)cs1)C1CC(=O)N(c2ccc3c(c2)OCCO3)C1 (centres undefined) the results were PINK1 expr mod 1.5%.
Cc1ccc(NC(=O)C2CCCN(S(=O)(=O)c3c(C)nn(C)c3C)C2)c(C)c1 (centres undefined) was read as ATXN2 expr inh -3.2%, PINK1 expr mod 6.9% and S2 tox inactive.
Screening CCCCN(CC)CCCNC(=O)C1CCN(c2ncnc3c2sc2cccc(F)c23)CC1 returned ATXN2 expr inh -7.1%, SW480 rerep inconclusive, PINK1 expr mod 3.5%, IL-1B inflam inh -97.2*, S2 tox inactive and MCF10A rerep inconclusive.
For COc1ccc(OC)c(NC(=O)c2cc3c(=O)n4cccc(C)c4nc3n2C)c1 the results were PINK1 expr mod 0.1%.
Cc1ncc(S(=O)(=O)c2ccc(Cl)cc2)c(-c2ccccc2)n1 was read as ATXN2 expr inh 1.3%, SW480 rerep -4.0%, PINK1 expr mod -1.7%, IL-1B inflam inh -15.9, S2 tox inactive and MCF10A rerep inconclusive.
`C#CCOCCOCCOCCNc1nc(N2CCN(C(=O)C(Cc3cc4ccccc4[nH]3)n3cc(C(N)Cc4ccc(O)cc4)nn3)CC2)nc(N2CCN(C(=O)C(Cc3cc4ccccc4[nH]3)n3cc(C(N)Cc4ccc(O)cc4)nn3)CC2)n1` (centres undefined) gave ATXN2 expr inh inconclusive, SW480 rerep -13.5%[9.22 µM], PINK1 expr mod 3.8%, IL-1B inflam inh 7.4, S2 tox 31.6µM* and MCF10A rerep 6.8%.
COc1ccccc1N1CCN(C(=O)C2CC2)CC1 was read as ATXN2 expr inh 13.6%, SW480 rerep 11.6%, PINK1 expr mod -0.5%, IL-1B inflam inh 9.3, S2 tox inactive and MCF10A rerep inconclusive.
CCn1cc2nc(SCC(=O)Nc3ccc(OC)c(OC)c3)n(Cc3ccc(OC)cc3)c(=O)c2n1 was read as ATXN2 expr inh 0.9%, SW480 rerep -8.3%, PINK1 expr mod 3.1%, IL-1B inflam inh -0.4, S2 tox inactive and MCF10A rerep 5.7%.
For CCc1ccccc1NC(=O)CN(C)C(=O)Cn1ncc(Cl)c(Cl)c1=O the results were ATXN2 expr inh inconclusive, SW480 rerep 6.51µM*, PINK1 expr mod -3.2%, IL-1B inflam inh -107.7* and MCF10A rerep 5.8µM*.
`COCCN(C)C(=O)c1cnn(-c2ncc3c(n2)-c2ccccc2CC3)c1C` gave PINK1 expr mod 1.4% and S2 tox inactive.
`CCN(Cc1ccccc1)C1CCN(Cc2ccc(SC)cc2)CC1` gave ATXN2 expr inh -29.9%, SW480 rerep -0.5%, PINK1 expr mod 2.8%, IL-1B inflam inh -72.2*, S2 tox inconclusive and MCF10A rerep inconclusive.
COc1ccc(COc2cc(-c3cccc(OC)c3)nc3ccc(NC(=O)c4ccc(OC)cc4)cc23)cc1 was read as ATXN2 expr inh -13.3%, SW480 rerep 4.11µM*, PINK1 expr mod 10.5%, IL-1B inflam inh 80.2, S2 tox inconclusive and MCF10A rerep 2.31µM*.
COc1ccc2c(c1)[C@H]1[C@H](CO2)[C@H](c2ccccc2)[C@]2(C)C(=O)Nc3ccc(C)cc3C(=O)N12 was read as ATXN2 expr inh 6.4%, SW480 rerep inconclusive, PINK1 expr mod 2.3%, IL-1B inflam inh -27.9, S2 tox inactive and MCF10A rerep 20.6µM*.
Cc1cnn(CCC(=O)NNC(=S)Nc2cccc(Cl)c2)c1 was read as ATXN2 expr inh 8.0%, SW480 rerep 6.51µM*, PINK1 expr mod -0.5%[38.3 µM], IL-1B inflam inh 9.8, S2 tox inactive and MCF10A rerep -0.2%.
COc1ccc(-c2nc3ccccc3nc2-c2ccccc2)cc1OC was read as ATXN2 expr inh -13.9%, SW480 rerep -5.7%, PINK1 expr mod 1.1%, IL-1B inflam inh -62.1*, S2 tox inactive and MCF10A rerep inconclusive.
For CCN1C(=O)c2ccccc2Sc2ccc(NC(=O)c3ccc(C#N)cc3)cc21 the results were ATXN2 expr inh 4.9%, PINK1 expr mod 2.7% and S2 tox inactive.
Screening CCc1ccc(-n2c(SCc3ccccc3C)nc3[nH]ncc3c2=O)cc1 returned PINK1 expr mod -0.1%.
`O=C(NC1CCCCC1)C(c1ccc2ncccc2c1)N(Cc1ccccc1)C(=O)c1ccc2c(c1)OCCO2` (centres undefined) gave ATXN2 expr inh -16.4%, SW480 rerep -2.7%, PINK1 expr mod -0.7%[38.3 µM], IL-1B inflam inh -55.4*, S2 tox inconclusive and MCF10A rerep -0.1%.
Screening CCOc1ccc2nc(N3CCCC(C(=O)NCCCN4C(C)CCCC4C)C3)sc2c1 (centres undefined) returned ATXN2 expr inh 11.1%, SW480 rerep inconclusive, PINK1 expr mod 3.3%, IL-1B inflam inh -69.7*, S2 tox inconclusive and MCF10A rerep inconclusive.
`CCOC(=O)c1sc(N(Cc2ccccc2)C(=O)CSc2ncn[nH]2)nc1C` gave ATXN2 expr inh -0.5%, SW480 rerep 2.0%, PINK1 expr mod 4.4%, IL-1B inflam inh -52.2*, S2 tox inactive and MCF10A rerep inconclusive.
Nc1ccc(-c2nc3ccc(N)cc3[nH]2)cc1 was read as SW480 rerep 4.8%, PINK1 expr mod -0.8%, IL-1B inflam inh 12.4, S2 tox inactive and MCF10A rerep -0.5%.
For NC(=S)N/N=C/c1c(O)ccc2ccccc12 the results were SW480 rerep inconclusive, PINK1 expr mod 0.3%, IL-1B inflam inh 24.9, S2 tox inconclusive and MCF10A rerep inconclusive.
COc1ccc(OC)c(N(CC(=O)NCc2ccccc2)S(=O)(=O)c2ccccc2)c1 was read as ATXN2 expr inh -4.3%, PINK1 expr mod 3.5% and S2 tox inactive.
`Cc1cc(C)nc(/N=C(\N)Nc2ccc([N+](=O)[O-])cc2)n1` gave ATXN2 expr inh 17.7%, SW480 rerep -0.2%, PINK1 expr mod 8.5%, IL-1B inflam inh -57.1*, S2 tox inactive and MCF10A rerep -65.6%.
For NC(=S)N=Nc1c(O)n(Cc2ccc(F)cc2)c2ccccc12 the results were ATXN2 expr inh inconclusive, SW480 rerep 1.7%, PINK1 expr mod 2.5%, IL-1B inflam inh 0.0, S2 tox inconclusive and MCF10A rerep inconclusive.
